Tests used:
Type in all cases: functional
Plasmodium falciparum [1] = assay: GSK_TCMDC: Inhibition of Plasmodium falciparum 3D7 in whole red blood cells, using parasite LDH activity as an index of growth. Test compounds present at 2uM
Plasmodium falciparum [2] = assay: GSK_TCMDC: Inhibition of Plasmodium falciparum Dd2 in whole red blood cells, using parasite LDH activity as an index of growth. Test compounds present at 2uM
HepG2 = assay: GSK_TCMDC: Percent inhibition of human HepG2 cell line. Test compounds present at 10uM.

Compound	Inhibition (Plasmodium falciparum [1]) [%]	Inhibition (Plasmodium falciparum [2]) [%]	Inhibition (HepG2) [%]
CCOc1ccc2[nH]c(C)cc(=NN=Cc3ccccc3)c2c1	96	8	5
Cc1cccc(Nc2nc(N[C@@H]3CCCNC3)nc3cc[nH]c(=O)c23)c1.O=C(O)C(F)(F)F	99	98	55
CC1CCN(CC[C@H]2CCCN2S(=O)(=O)c2cccc(NC(=O)Nc3ccc(C(F)(F)F)cc3)c2)CC1	100	41	12
CCCNCc1ccc(-c2ccc(CN(Cc3cnc(C)cn3)C(=O)c3nn(-c4ccccc4)nc3C)cc2)nc1.O=C(O)C(F)(F)F	99	49	22
O=C(NCC(CCN1CCC(c2c[nH]c3ccccc23)CC1)c1ccccc1)Nc1ccc(Cl)c(Cl)c1 (stereo unspecified)	100	53	46
Cn1c(Cc2ccccc2)nnc1Sc1ccc(C#N)c([N+](=O)[O-])c1	93	29	0
CC(C)(CNCc1ccc(C(F)(F)F)cc1)c1nc(-c2ccc(Cl)c(O)c2)c(-c2ccncc2)[nH]1.Cl	100	98	42
Cc1cccc(NC(=O)c2ccc(C(=O)NC3CCN(CC4CCCCC4)C3)cc2)c1.O=C(O)C(F)(F)F (stereo unspecified)	88	3	17
CC(C)c1ccc(-c2noc(SCC(=O)N3CCCCC3C)n2)cc1 (stereo unspecified)	92	92	21
CC(CN1CCN(C)CC1)C(=O)Nc1cccc(-c2cccc(-c3nc4ccccc4[nH]3)c2)c1 (stereo unspecified)	88	19	23
Cc1cc(=O)c(-c2ccc(Oc3cccc(OC(F)(F)F)c3)cc2)c(C)[nH]1	97	96	13
COc1cc(NC(=O)N2CCc3ccc(OCCN(C(C)C)C(C)C)cc32)cc(C(F)(F)F)c1.O=C(O)C(F)(F)F	100	97	6
Cc1cc(NC2CCCC2)nc(Nc2ccccc2)n1	100	75	26
COc1cccc2cc(C(=O)N[C@@H](CC(C)C)C(=O)N[C@H](C=NN(C)C(=O)OC(C)(C)C)Cc3ccccc3)oc12	99	89	5
CN(C(=O)/C=C/c1ccccc1F)C1CCN(CCCCCNC(=O)/C=C/c2ccc(Cl)c(Cl)c2)CC1	89	59	73
COc1ccc(F)cc1-c1ccc(C(=O)N2CCCN(c3ccc(C#N)cn3)CC2)cc1	99	100	9
Cc1ccc(CN2CCN(Cc3cccc(NC(=O)c4cccs4)c3)CC2)cc1C.O=C(O)C(F)(F)F	96	68	41
CC(CN(C)C)C(=O)Nc1ccc(-c2ccc(-c3nc4ccccc4[nH]3)s2)cc1 (stereo unspecified)	100	86	14
Cl.N#Cc1ccc2c(c1)CCN(CCC1CCC(NC(=O)/C=C/c3ccc(F)c4ccccc34)CC1)CC2 (stereo unspecified)	95	19	29
CN1CCC(N2CCN(Cc3cccc(-c4ccc(-c5nc6ccccc6[nH]5)cc4)c3)CC2)CC1.O=C(O)C(F)(F)F	100	99	56
COc1ccc(-c2csc(C(=O)NC3CCC(N4CCC(c5ccccc5C)CC4)CC3)c2)cc1 (stereo unspecified)	100	99	64
O=C(N[C@H]1CCN(Cc2ccc(OCCCN3CCCCC3)cc2)C1)c1ccc(Oc2ccccc2)cc1	96	11	56
COc1ccc(-c2cnc3ccc(NCc4ccc(F)cc4)nn23)cc1OC	97	99	35
CCC[C@@H]([C@@H](CC1CCCCC1)C(=O)N[C@H](C(=O)Nc1nccs1)C(C)(C)SC)N(O)C=O	97	98	51
COc1ccc(CN2CCC(CNC(C)c3cccc4ccccc34)CC2)cc1.O=C(O)C(F)(F)F (stereo unspecified)	100	26	58
COc1ccccc1CCN(C)CCN1CCC(NC(=O)c2ccc(-c3ccc(C(F)(F)F)cc3)cc2)CC1	92	15	46
Cn1cncc1C(=O)Nc1cccc(-c2cccc(-c3nc4ccccc4[nH]3)c2)c1	100	35	9

Reference: ChEMBL document CHEMBL1157539, “Thousands of chemical starting points for antimalarial lead identification” (Nature, 2010)
